# Results from PubChem BioAssay.
# Target: E3 ubiquitin-protein ligase XIAP (Homo sapiens) (UniProt P98170)
# Test: small molecules binding XIAP protein – biophysical, small-molecule microarray, fluorescence 635 nm, primary screen (AID 1181);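 also: score merges 667 nm emission and signal to noise over triplicate slides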
# Settings: higher = more signal
# Chain of E3 ubiquitin-protein ligase XIAP (Homo sapiens) (P98170 whole entry, looked up): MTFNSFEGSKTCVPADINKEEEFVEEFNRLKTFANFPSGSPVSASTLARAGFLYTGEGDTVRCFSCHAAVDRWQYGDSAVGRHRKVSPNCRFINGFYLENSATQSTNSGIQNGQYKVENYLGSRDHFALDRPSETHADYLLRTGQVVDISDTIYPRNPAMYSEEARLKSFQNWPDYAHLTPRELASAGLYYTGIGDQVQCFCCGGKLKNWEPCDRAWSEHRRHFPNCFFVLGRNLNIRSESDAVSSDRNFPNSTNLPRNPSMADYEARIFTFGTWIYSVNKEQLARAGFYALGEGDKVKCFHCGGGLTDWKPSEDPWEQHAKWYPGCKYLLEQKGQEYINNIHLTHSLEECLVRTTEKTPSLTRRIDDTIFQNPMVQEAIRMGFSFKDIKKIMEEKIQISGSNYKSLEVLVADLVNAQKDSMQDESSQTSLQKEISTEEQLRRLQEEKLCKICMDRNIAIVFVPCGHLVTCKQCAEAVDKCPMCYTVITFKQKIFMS
row,Compound,composite z-score
1,CN1C(=O)[C@@H]2[C@@H](CC(COc3ccccc3)=C3[C@@H](CCc4ccccc4)OB(O)C[C@@H]32)C1=O,-0.02
2,CC(C)(C)OC(=O)CC[C@]1(C(=O)NCC(O)CO)N=C(c2ccc(OCCCO)cc2)O[C@H]1c1ccccc1N=[N+]=[N-] (stereo not given in full),-0.0018
3,COc1ccc([Si](C)(C)[C@H]2[C@H](CC(=O)N3CCC[C@H]3CO)O[C@@]3(C(=O)N(Cc4ccc(N5CCCCC5=O)cc4)c4ccccc43)[C@@H]2C)cc1,0.197
4,C=CCOC(=O)[C@H]1[C@@H]2C(=O)O[C@@H](c3ccccc3)[C@@H](c3ccccc3)N2[C@@H](c2ccc(OCCOC(=O)[C@@H]3C[C@@H]4C(=O)N[C@@H](CCCC[N+](C)(C)C)C(=O)N4[C@@H]3c3ccc(O)cc3)cc2)[C@]12C(=O)Nc1ccc(I)cc12,0.261
5,O=C(NCc1ccc(F)cc1)[C@H]1C[C@H]2C(=O)N3CCC[C@H]3C(=O)N2[C@H]1c1ccc(O)cc1,0.33
